D2 antagonist: antagonists of human D2 dopamine receptor; P14416; 340,000 compounds, 2% hits; HEK293 TREx D2 cells, calcium flux, dopamine EC80; inhibition, % at 10 µM; in the data active = inhibition above about 30%; inactive = below that, where a call was filed; also: 0% is about no effect
Target sequence (P14416 whole entry, looked up): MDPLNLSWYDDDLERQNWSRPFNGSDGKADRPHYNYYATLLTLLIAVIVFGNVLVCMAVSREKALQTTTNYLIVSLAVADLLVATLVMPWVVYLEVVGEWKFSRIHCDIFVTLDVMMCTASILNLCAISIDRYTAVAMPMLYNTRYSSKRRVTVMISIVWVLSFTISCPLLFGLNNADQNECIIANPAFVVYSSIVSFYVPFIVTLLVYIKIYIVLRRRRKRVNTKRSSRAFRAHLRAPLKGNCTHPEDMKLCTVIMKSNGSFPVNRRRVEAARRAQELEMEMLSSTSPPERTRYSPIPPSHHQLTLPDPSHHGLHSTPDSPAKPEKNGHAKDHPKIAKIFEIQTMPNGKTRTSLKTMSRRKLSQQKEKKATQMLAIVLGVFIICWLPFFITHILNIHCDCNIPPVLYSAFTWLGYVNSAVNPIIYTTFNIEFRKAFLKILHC
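Dopamine at EC80 is the agonist stimulus; test compounds precede it by 180 s. Calcium flux read kinetically in a force-coupled, inducible HEK293 T-REx D2 cell line.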
D2 ag-1: agonists of human D2 dopamine receptor (beta-arrestin). DiscoveRx PathHunter D2 beta-arrestin, luminescence, 90 min; 100% = 57 uM dopamine signal. activation, % (test concentration not listed). 360,000 compounds, 0.084% hits. AID 624465; in the data active = activation above about 40%; inconclusive = between about 15% and that limit
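Agonist mode: compounds alone added to overnight-plated D2 PathHunter cells for 90 min at 37 C, with 57 uM final dopamine (EC100) defining full response. Beta-arrestin recruitment detected by chemiluminescent reagent, read after 1 h at ambient temperature.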
D2 PAM-1: positive allosteric modulators of human D2 dopamine receptor | potentiation, % (test concentration not listed) | 360,000 compounds, 0.23% hits | AID 624464 | DiscoveRx D2 beta-arrestin cells, luminescence, 90 min; 100% = 57 uM dopamine signal | P14416; in the data active = potentiation above about 50%; inconclusive = mostly about 30% to 49%
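PathHunter beta-arrestin assay in DiscoveRx D2 cells. Compounds were added with an EC20 of dopamine (50 nM final) for 90 min at 37 deg C. Luminescence was read 1 h after detection reagent, with 57 uM dopamine as the EC100 control.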
D2 PAM-2: D2 dopamine receptor (human) potentiation; HEK293 T-REx D2, calcium flux, EC20 dopamine potentiation; potentiation, % at 10 µM; 340,000 compounds, 0.34% hits; AID 485347;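 active = potentiation over 3 SD above the plate norm, cut at about 30% in these data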; also: 0% is about no effect
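Cells plated with tetracycline inducer and held overnight at 30 C; calcium dye loaded 30–90 min at room temperature; baseline taken, compound added and read 180 s; EC20 dopamine then added and read 180 s.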
D2 ag-2: D2 dopamine receptor (human) agonism. HEK293 T-REx D2 cells, calcium flux agonist mode. activation, % at 2 µM. 340,000 compounds, 0.53% hits. AID 485358;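 active = activation over 3 SD above normal in the single-dose calcium agonist read, cut at about 30% in these data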; also: 0% is about no effect
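Calcium-flux readout, 1 cycle/sec over 180 s following compound pin transfer, in inducible HEK293 Trex D2 cells (force-coupled); dopamine controls included. Positive calcium responses during this window marked compounds as potential agonists.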
The depositor's hits bear a star; u = inconclusive; x = no result shown; ! = not active in a repeat. Only some compounds are listed: those with a hit (about 2.4% of all), similar ones and a draw of the others.

SMILES	D2 antagonist	D2 ag-1	D2 PAM-1	D2 PAM-2	D2 ag-2
O=c1c2ccccc2c2ccccc2c(=O)n1Nc1ccccc1	x	-6.6	-1.8	x	x
Cc1cccc(N2CCN(C(=O)CCn3c(=O)[nH]c4ccsc4c3=O)CC2C)c1 (stereo not drawn)	-1.0	56.1*	u	21.4	-2.1
Cc1cccc(NC(=O)CSc2nnc(-c3ccncc3)n2CC2CCCO2)c1 (stereo not drawn)	-16.5	0.7	-6.3	x	6.1
Cc1cccc(OCCN2CCOCC2)c1C	41.1*	-0.9	-0.5	-12.1	23.8
O=C(O)CCCC(=O)Nc1nc(-c2ccc(F)cc2)cs1	9.4	-1.0	-8.6	34.5*	-0.5
O=c1c(Cc2ccc(F)cc2)c(O)ccn1Cc1ccc(Cl)cc1Cl	44.2*	-1.5	-1.5	9.5	2.7
COCCCNC(=O)CN1C(=O)COc2ccc(S(=O)(=O)N3CCOCC3)cc21	4.4	-5.7	-9.0	6.1	0.4
O=C(O)c1nc(NCCc2ccccc2)ncc1Cl	20.0	-2.7	-3.3	-4.6	0.7
CC(=O)N1c2ccc(S(=O)(=O)N(C)C3CCCCC3)cc2CC1C (stereo not drawn)	-7.4	-2.2	-10.8	30.1*	0.1
Cc1ccc(CN2CC[C@H]3C=CCc4cccc(c43)C2)cc1	56.7*	7.1	-17.8	-13.4	-0.4
CC1=CC(C)(C)Nc2ccc(OC(=O)c3ccco3)cc21	-2.8	7.0	51.1*	0.7	0.7
CC(CC(=O)N1CCN(C(=O)c2ccccc2)CC1)c1ccccc1 (stereo not drawn)	38.0*	1.2	-1.3	-4.8	0.6
CCOC(=O)Cc1c(C)nc2c(-c3ccccc3)c(-c3ccccc3)[nH]n2c1=O	9.7	-6.0	-13.1	7.0	-0.8
CCCCNC(=O)c1cc2c(C)cc(C)cc2[nH]1	34.1*	-2.5	-23.1	-24.2	-2.0
CCCCNC(=O)C1(C)CCN1C(=O)Cc1cccc2ccccc12 (stereo not drawn)	x	-5.9	-0.4	x	x
CCCCN(CC)CCNC(=O)c1cc2c(-c3ccccc3F)nn(C)c2s1	-28.3	44.2*	8.1	-3.9	1.2
Nc1c2c(nc3c1CCC3)CCCC2	30.7*	x	x	-7.3	0.9
CC(C)C[C@@H](CN)NC(=O)c1nc[nH]c1C(=O)N[C@@H](CC(=O)O)C(=O)CNC[C@H](C)NC(=O)c1nc[nH]c1C(=O)N[C@@H](CC(=O)O)C(=O)O	x	-1.3	-2.4	x	x
COC(=O)/C(=C/Nc1ccc(O)cc1)[N+](=O)[O-]	-9.4	9.9	85.7*	3.6	0.4
CNc1ncnc2c1ncn2[C@H]1CN(C2CCCC2)C[C@@H](CO)O1	x	-3.1	-8.9	x	x
S=c1nc(-c2ccccc2)n(CCCn2ccnc2)c2c1CCCC2	39.1*	-4.1	-11.7	3.1	1.6
Oc1ccc(-c2ccccc2)cc1CN1CCCCCC1	69.0*	-1.7	-23.7	-21.1	-0.7
Cc1cccc(C(=O)Nc2cccc(C(=O)N/N=C/c3ccc4c(c3)OCO4)c2)c1	37.3*	1.9	-4.7	-0.3	-0.6
Cc1c(Cl)c([N+](=O)[O-])nn1CC(=O)NCc1ccco1	42.1*	-1.8	-10.8	-3.6	0.9
CCOC(=O)Cc1ccc(NC(=O)NC(C)c2c(-n3cccc3)sc(C)c2C)cc1 (stereo not drawn)	x	x	x	0.9	-0.1
SMILES	D2 antagonist	D2 ag-1	D2 PAM-1	D2 PAM-2	D2 ag-2
CC1(C)Cc2cccc(OCC(O)CNCc3ccccn3)c2O1 (stereo not drawn)	-0.5	-0.6	-21.2	6.4	0.0
CC(=O)Nc1nonc1-c1nnc(SCc2ccccc2F)n1C	x	x	x	-2.0	-1.6
COc1ccc(NC(=S)N(CCCN2CCOCC2)C(C)c2cc3cccc(OC)c3o2)cc1 (stereo not drawn)	35.2*	-0.7	-14.9	-18.0	0.1
O=C(CS(=O)(=O)c1cccc2nsnc12)N1CCN(c2cccc(C(F)(F)F)c2)CC1	x	x	x	-4.7	0.3
Cn1c(=O)cc(SCC(=O)NCc2ccc(F)cc2)c2cc(Cl)ccc21	x	x	x	-1.7	-0.3
C=CCn1cn[nH]c1=S	-9.6	-2.9	-11.8	3.5	-1.7
CC1(C)CCN2CCC(C)(C)c3c(O)ccc1c32	-1.5	4.0	2.3	3.7	34.1*
Cc1c(C(=O)Nc2c(F)cccc2F)sc2ncn(Cc3ccccc3F)c(=O)c12	x	x	x	11.0	0.3
O=C(CCN1CCOCC1)N/N=C/c1cc(Br)cc(Br)c1O	35.6*	-8.7	-33.1	-8.6	0.7
COc1cc(/C=N/NC(=O)CCN2CCCCC2)ccc1O	-3.5	2.7	-10.4	-5.3	0.8
N/C(=N\OC(=O)c1ccc(OCC(F)(F)F)nc1)c1ccc(Cl)cc1	30.3*	u	53.0*	4.5	0.5
CC1CCN(CCOCCOc2ccc(Cl)cc2Br)CC1	68.6*	-2.0	-30.5	-20.9	0.0
Cc1ccc(CN(C(=O)Nc2cccc(Cl)c2)c2ccccn2)cc1	x	x	x	-14.6	3.9
COc1ccc(C(=O)c2c[nH]cc2-c2ccccc2)cc1	39.8*	-1.0	-7.1	5.0	-1.8
COC(=O)c1ccccc1NC(=O)c1cnc(Nc2ccc(OC)cc2)c2ccccc12	x	x	x	16.8	-0.6
Cc1cccc(NC(=O)CN(C)S(=O)(=O)c2ccc3c(c2)c(=O)n(C)c(=O)n3C)c1	x	x	x	-1.1	-0.5
COc1ccc2[nH]c(C(=O)NCCc3ccccc3)cc2c1	15.8	-2.8	0.1	-7.8	0.0
COc1ccc(C)cc1NC(=O)C(NS(=O)(=O)c1cccs1)c1ccccc1 (stereo not drawn)	x	x	x	-0.2	x
Cc1cc(/C=C2\NC(=S)N(C)C2=O)ccc1N1CCCC1	41.7*	4.8	-5.4	-1.8	69.3*
COc1cccc(/C=N/NC(=O)CNC(=O)c2cccnc2)c1O	3.0	-0.9	0.0	-1.6	0.9
CCN1C(=O)c2ccccc2Sc2ccc(NC(=O)COc3ccc(Cl)cc3)cc21	x	x	x	0.9	1.1
CN(C)S(=O)(=O)c1cccc(NC(=O)CNc2cccc(S(=O)(=O)N3CCCCC3)c2)c1	x	-2.4	-13.5	x	x
Cc1ccc(C(=O)CCNc2ccccc2)o1	32.5*	-4.6	28.7	-6.6	-0.2
Cc1ccc(-n2nc(C)c3nc(CCC(=O)Nc4cccc(C)c4C)c(=O)n(C)c32)cc1	x	x	x	2.8	1.4
CCOc1ccccc1N1CCN(C(=O)c2cc3c(s2)CCC3)CC1	35.3*	0.6	-1.9	-5.7	-1.8

Compound activity (PubChem)
